In PubChem BioAssay (EPA / NIEHS):
The source made the active and inactive calls. The calls were made as follows: active = hit-call score of the fitted dose curve at least 0.9, where 1 is the maximum; inactive = score below 0.9.

Experiments:
Conditions in all cases: mRNA level, 48 h; actives raise or lower the signal
[1] = read-out: Forkhead box O3 (FOXO3), FOXO3 (gene 2309); experiment: LTEA_HepaRG_FOXO3: Life Technologies and Expression Analysis (LTEA) Assay for Forkhead box O3 (FOXO3) using HepaRG (AID 2283459)
Procedure, shortened: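 Differentiated human HepaRG cells in serum-free induction medium were exposed in duplicate for 48 h to eight half-log concentrations up to 100 uM in 0.5% DMSO. FOXO3 mRNA was quantified by qRT-PCR, normalized to ACTB, GAPDH and POLR2A, with bidirectional fitting versus DMSO.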

[2] = read-out: ABC Transporter (ABCB1), ABCB1 (gene 5243); experiment: LTEA_HepaRG_ABCB1: Life Technologies and Expression Analysis (LTEA) Assay for ABC Transporter (ABCB1) using HepaRG (AID 2283460)
Procedure, shortened: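 Differentiated human HepaRG cells, plated 48 h then switched to serum-free induction medium, were exposed in duplicate to eight half-log concentrations up to 100 uM in 0.5% DMSO for 48 h. ABCB1 mRNA was measured by TaqMan qRT-PCR, normalized to ACTB/GAPDH/POLR2A.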

[3] = read-out: growth arrest and DNA damage 45 (GADD45B), GADD45B (gene 4616); experiment: LTEA_HepaRG_GADD45B: Life Technologies and Expression Analysis (LTEA) Assay for growth arrest and DNA damage 45 (GADD45B) using HepaRG (AID 2283461)
Procedure, shortened: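 Differentiated HepaRG cells, plated 48 h then switched to serum-free induction medium, were exposed 48 h in duplicate to eight half-log concentrations from 100 uM in 0.5% DMSO; mRNA quantified by qRT-PCR, normalized to ACTB/GAPDH/POLR2A, bidirectional fit versus DMSO.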

[4] = read-out: ABC Transporter (ABCC3), ABCC3 (gene 8714); experiment: LTEA_HepaRG_ABCC3: Life Technologies and Expression Analysis (LTEA) Assay for ABC Transporter (ABCC3) using HepaRG (AID 2283462)
Procedure, shortened: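 HepaRG cells in serum-free induction medium were exposed for 48 h in duplicate to 8-point half-log concentrations topping at 100 uM in 0.5% DMSO. ABCC3 mRNA was measured by qRT-PCR normalized to ACTB, GAPDH and POLR2A, with bidirectional fitting versus DMSO.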

[5] = read-out: ABC Transporter (ABCB11), ABCB11 (gene 8647); experiment: LTEA_HepaRG_ABCB11: Life Technologies and Expression Analysis (LTEA) Assay for ABC Transporter (ABCB11) using HepaRG (AID 2283463)
Procedure, shortened: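 Differentiated human HepaRG cells were exposed for 48 h in serum-free induction medium to eight half-log concentrations up to 100 uM in 0.5% DMSO. ABCB11 mRNA was quantified by qRT-PCR, normalized to ACTB, GAPDH and POLR2A, and fitted bidirectionally versus DMSO.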

[6] = read-out: ABC Transporter (ABCC2), ABCC2 (gene 1244); experiment: LTEA_HepaRG_ABCC2: Life Technologies and Expression Analysis (LTEA) Assay for ABC Transporter (ABCC2) using HepaRG (AID 2283464)
Procedure, shortened: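 HepaRG cells were plated 48 h, switched to serum-free induction medium, then exposed in duplicate for 48 h to 8 concentrations (top 100 uM, half-log steps, 0.5% DMSO). ABCC2 mRNA was measured by qRT-PCR normalized to ACTB/GAPDH/POLR2A; bidirectional fitting versus DMSO.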

[7] = read-out: Broad substrate specificity ATP-binding cassette transporter ABCG2 (Homo sapiens) (UniProt Q9UNQ0); experiment: LTEA_HepaRG_ABCG2: Life Technologies and Expression Analysis (LTEA) Assay for ABC Transporter (ABCG2) using HepaRG (AID 2283465)
Procedure, shortened: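 Differentiated HepaRG cells in serum-free induction medium were exposed for 48 h, in duplicate, to eight half-log concentrations up to 100 uM in 0.5% DMSO. ABCG2 mRNA was measured by TaqMan qRT-PCR, normalized to ACTB, GAPDH and POLR2A, and fitted bidirectionally versus DMSO.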

[8] = read-out: ATP-citrate lyase (ACLY), ACLY (gene 47); experiment: LTEA_HepaRG_ACLY: Life Technologies and Expression Analysis (LTEA) Assay for ATP-citrate lyase (ACLY) using HepaRG (AID 2283466)
Procedure, shortened: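 Differentiated human HepaRG cells in serum-free induction medium exposed 48 h, in duplicate, to eight half-log concentrations from 100 uM top in 0.5% DMSO; ACLY mRNA measured by qRT-PCR, normalized to ACTB, GAPDH, POLR2A, fitted bidirectionally versus DMSO.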

[9] = read-out: Peroxisomal acyl-coenzyme A oxidase 1 (ACOX1) gene, ACOX1 (gene 51); experiment: LTEA_HepaRG_ACOX1: Life Technologies and Expression Analysis (LTEA) Assay for Peroxisomal acyl-coenzyme A oxidase 1 (ACOX1) gene using HepaRG (AID 2283467)
Procedure, shortened: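 Differentiated human HepaRG cells were exposed in duplicate for 48 h in serum-free induction medium to eight half-log concentrations up to 100 uM in 0.5% DMSO. ACOX1 mRNA was then quantified by TaqMan qRT-PCR, normalized to ACTB, GAPDH and POLR2A.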

[10] = read-out: Alkaline Phosphatase, Placental (ALPP) gene, ALPP (gene 250); experiment: LTEA_HepaRG_ALPP: Life Technologies and Expression Analysis (LTEA) Assay for Alkaline Phosphatase, Placental (ALPP) gene using HepaRG (AID 2283468)
Procedure, shortened: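 Differentiated human HepaRG cells were plated and cultured 48 h, then exposed in duplicate for 48 h in serum-free induction medium to eight half-log concentrations from 100 uM in 0.5% DMSO. ALPP mRNA was measured by TaqMan qRT-PCR, normalized to ACTB, GAPDH, POLR2A.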

[11] = read-out: Bcl-2 (BAD) gene, BAD (gene 572); experiment: LTEA_HepaRG_BAD: Life Technologies and Expression Analysis (LTEA) Assay for Bcl-2 (BAD) gene using HepaRG (AID 2283469)
Procedure, shortened: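 Differentiated human HepaRG cells in serum-free induction medium were exposed in duplicate for 48 h to eight concentrations (top 100 uM, half-log steps, 0.5% DMSO). BAD mRNA was quantified by qRT-PCR normalised to ACTB, GAPDH and POLR2A, with bidirectional fitting versus DMSO.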

[12] = read-out: Bcl-2 (BAX) gene, BAX (gene 581); experiment: LTEA_HepaRG_BAX: Life Technologies and Expression Analysis (LTEA) Assay for Bcl-2 (BAX) gene using HepaRG (AID 2283470)
Procedure, shortened: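 Differentiated HepaRG cells exposed 48 h in serum-free induction medium, eight half-log concentrations from 100 uM, in duplicate, 0.5% DMSO vehicle. BAX mRNA by TaqMan qRT-PCR, normalised to ACTB, GAPDH and POLR2A.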

[13] = read-out: adenosine kinase (ADK) gene, ADK (gene 132); experiment: LTEA_HepaRG_ADK: Life Technologies and Expression Analysis (LTEA) Assay for adenosine kinase (ADK) gene using HepaRG (AID 2283471)
Procedure, shortened: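 Read-out is ADK transcript level measured by qRT-PCR and normalised to three housekeeping genes. Cells are human HepaRG, dosed for 48 h at up to 100 uM in 0.5% DMSO. Gain or loss of signal is fitted against DMSO controls.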

[14] = read-out: Alpha-fetoprotein (AFP) gene, AFP (gene 174); experiment: LTEA_HepaRG_AFP: Life Technologies and Expression Analysis (LTEA) Assay for Alpha-fetoprotein (AFP) gene using HepaRG (AID 2283472)
Procedure, shortened: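 Differentiated human HepaRG cells exposed 48 h in serum-free induction medium, 8-point half-log series from 100 uM in 0.5% DMSO, duplicate. AFP mRNA by qRT-PCR, normalized to ACTB, GAPDH, POLR2A; bidirectional fit vs DMSO.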

BCL2L11 (gene 10018) = experiment: LTEA_HepaRG_BCL2L11: Life Technologies and Expression Analysis (LTEA) Assay for Bcl-2 (BCL2L11) gene using HepaRG (AID 2283473)
Procedure, shortened: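 Differentiated human HepaRG cells in serum-free induction medium were exposed in duplicate for 48 h to eight concentrations (top 100 uM, half-log steps, 0.5% DMSO). BCL2L11 mRNA was quantified by TaqMan qRT-PCR, normalized to ACTB/GAPDH/POLR2A, bidirectional fit versus DMSO.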

[15] = read-out: Apolipoprotein A-V (APOA5) gene, APOA5 (gene 116519); experiment: LTEA_HepaRG_APOA5: Life Technologies and Expression Analysis (LTEA) Assay for Apolipoprotein A-V (APOA5) gene using HepaRG (AID 2283474)
Procedure, shortened: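 Differentiated human HepaRG cells were exposed in duplicate for 48 h to eight half-log concentrations from 100 uM in 0.5% DMSO. APOA5 mRNA was quantified by TaqMan qRT-PCR, normalized to ACTB, GAPDH and POLR2A, and fitted bidirectionally against DMSO.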

[16] = read-out: Apoptosis regulator Bcl-2 (Homo sapiens) (UniProt P10415); experiment: LTEA_HepaRG_BCL2: Life Technologies and Expression Analysis (LTEA) Assay for Bcl-2 gene using HepaRG (AID 2283475)
Procedure, shortened: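 Differentiated human HepaRG cells in serum-free induction medium exposed 48 h, in duplicate, to 8-point half-log series from 100 uM in 0.5% DMSO. BCL2 mRNA by qRT-PCR (TaqMan/Fluidigm), normalized to ACTB, GAPDH, POLR2A; bidirectional fit against DMSO.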

[17] = read-out: Bcl-2 (BID) gene, BID (gene 637); experiment: LTEA_HepaRG_BID: Life Technologies and Expression Analysis (LTEA) Assay for Bcl-2 (BID) gene using HepaRG (AID 2283476)
Procedure, shortened: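 Gene expression by qRT-PCR in HepaRG cells after 48 h exposure, duplicate wells, eight half-log concentrations topping at 100 uM in 0.5% DMSO. Normalized to ACTB, GAPDH, POLR2A; bidirectional fitting relative to DMSO.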

Caspase-3 (Homo sapiens) = Caspase-3 (Homo sapiens) (UniProt P42574); experiment: LTEA_HepaRG_CASP3: Life Technologies and Expression Analysis (LTEA) Assay for cysteine-aspartic acid protease (CASP3) using HepaRG (AID 2283477)
Procedure, shortened: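 Differentiated human HepaRG cells in serum-free induction medium were exposed 48 h to 8-point half-log concentrations from 100 uM (0.5% DMSO vehicle). CASP3 mRNA was measured by qRT-PCR, normalised to ACTB, GAPDH and POLR2A, with bidirectional fitting against DMSO.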

[18] = read-out: Cytochrome P450 (CYP24A1), CYP24A1 (gene 1591); experiment: LTEA_HepaRG_CYP24A1: Life Technologies and Expression Analysis (LTEA) Assay for Cytochrome P450 (CYP24A1) using HepaRG (AID 2283478)
Procedure, shortened: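 Differentiated HepaRG cells, pre-cultured 48 h, were exposed in duplicate for 48 h in serum-free induction medium to 8 half-log concentrations (top 100 uM, 0.5% DMSO). CYP24A1 mRNA was quantified by TaqMan qRT-PCR, normalized to ACTB/GAPDH/POLR2A, fitted bidirectionally versus DMSO.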

Measured: outcome

Broad substrate specificity ATP-binding cassette transporter ABCG2 (Homo sapiens), sequence (Q9UNQ0 whole entry, looked up): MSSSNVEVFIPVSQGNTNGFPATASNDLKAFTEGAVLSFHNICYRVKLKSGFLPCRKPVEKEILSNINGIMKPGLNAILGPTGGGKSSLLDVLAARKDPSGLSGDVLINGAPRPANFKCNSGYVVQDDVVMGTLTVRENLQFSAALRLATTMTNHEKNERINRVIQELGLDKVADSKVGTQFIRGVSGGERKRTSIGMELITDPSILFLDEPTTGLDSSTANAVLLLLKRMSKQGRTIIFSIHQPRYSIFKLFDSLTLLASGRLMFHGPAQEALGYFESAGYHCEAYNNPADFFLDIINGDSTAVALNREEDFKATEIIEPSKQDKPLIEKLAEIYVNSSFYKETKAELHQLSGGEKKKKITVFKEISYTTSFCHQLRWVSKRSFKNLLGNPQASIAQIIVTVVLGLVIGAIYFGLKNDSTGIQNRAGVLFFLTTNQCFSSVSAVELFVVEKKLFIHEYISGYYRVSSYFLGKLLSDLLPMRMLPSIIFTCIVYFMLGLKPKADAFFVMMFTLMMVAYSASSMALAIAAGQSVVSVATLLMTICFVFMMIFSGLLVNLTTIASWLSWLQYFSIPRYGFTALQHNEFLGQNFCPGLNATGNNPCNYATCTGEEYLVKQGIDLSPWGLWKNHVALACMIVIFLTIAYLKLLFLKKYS
Apoptosis regulator Bcl-2 (Homo sapiens), sequence (P10415 whole entry, looked up): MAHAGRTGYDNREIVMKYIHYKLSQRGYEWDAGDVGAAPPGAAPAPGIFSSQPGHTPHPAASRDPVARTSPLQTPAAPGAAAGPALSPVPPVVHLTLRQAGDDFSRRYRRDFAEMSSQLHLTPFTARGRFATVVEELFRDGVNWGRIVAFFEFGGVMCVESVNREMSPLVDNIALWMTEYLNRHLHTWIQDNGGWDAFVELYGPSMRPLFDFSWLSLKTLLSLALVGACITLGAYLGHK
Caspase-3 (Homo sapiens), sequence (P42574 whole entry, looked up): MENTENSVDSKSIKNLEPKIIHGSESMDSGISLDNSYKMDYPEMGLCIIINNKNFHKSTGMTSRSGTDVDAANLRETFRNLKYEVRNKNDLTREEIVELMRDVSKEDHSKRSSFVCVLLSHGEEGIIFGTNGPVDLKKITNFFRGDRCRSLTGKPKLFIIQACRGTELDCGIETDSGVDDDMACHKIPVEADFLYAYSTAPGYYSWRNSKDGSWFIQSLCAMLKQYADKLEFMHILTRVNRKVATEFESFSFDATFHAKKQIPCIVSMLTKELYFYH

O=C(CCl)c1ccccc1
inactive: [1] | [2] | [3] | [4] | [5] | [6] | [7] | [8] | [9] | [10] | [11] | [12] | [13] | [14] | BCL2L11 (gene 10018) | [15] | [16] | [17] | Caspase-3 (Homo sapiens) | [18]

O=[N+]([O-])c1ccc(Cl)cc1
inactive: [1] | [2] | [3] | [4] | [5] | [6] | [7] | [8] | [9] | [10] | [11] | [12] | [13] | [14] | BCL2L11 (gene 10018) | [15] | [16] | [17] | Caspase-3 (Homo sapiens) | [18]

N#CCCCCC#N
inactive: [1] | [2] | [3] | [4] | [5] | [6] | [7] | [8] | [9] | [10] | [11] | [12] | [13] | [14] | BCL2L11 (gene 10018) | [15] | [16] | [17] | Caspase-3 (Homo sapiens) | [18]
